# An excerpt weighted towards active compounds, which were near 8.8% of everything screened.
# ALDH1A1 inh = blocks purified human ALDH1A1 activity | Purified ALDH1A1, NADH fluorescence, propionaldehyde substrate | Potency, µM (highest dose often 75.3 µM), for the others: top-dose activity, negative = inhibition, actives largely listed as inhibitors | 220,000 tested, 7.3% active | AID 1030; active = well fitted inhibition curve with a large enough effect, not every such curve was filed as active; inconclusive = small, poorly fitted or top-dose-only effect, or another doubt; inactive = no such curve, though single readings can be large or run the other way;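 note: plate controls were no enzyme wells and a reference inhibitor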
# Target sequence (P00352 whole entry, looked up): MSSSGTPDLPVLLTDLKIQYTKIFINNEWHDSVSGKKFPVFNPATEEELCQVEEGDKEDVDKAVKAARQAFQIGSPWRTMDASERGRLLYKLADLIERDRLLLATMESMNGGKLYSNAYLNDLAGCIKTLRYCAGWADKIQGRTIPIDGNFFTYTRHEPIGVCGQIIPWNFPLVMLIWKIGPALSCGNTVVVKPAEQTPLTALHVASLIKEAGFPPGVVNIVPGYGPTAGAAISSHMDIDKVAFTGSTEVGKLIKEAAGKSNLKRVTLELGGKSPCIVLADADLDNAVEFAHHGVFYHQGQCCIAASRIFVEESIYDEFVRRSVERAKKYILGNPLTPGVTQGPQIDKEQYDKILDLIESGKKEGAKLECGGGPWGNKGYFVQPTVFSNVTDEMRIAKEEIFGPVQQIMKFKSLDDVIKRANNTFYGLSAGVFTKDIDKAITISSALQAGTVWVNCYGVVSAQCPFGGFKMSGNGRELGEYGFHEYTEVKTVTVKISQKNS
# HTT aggregate = reduces HttQ103-GFP aggregates in PC12 cells; PC12 HttQ103-GFP aggregates, Acumen cytometry, 40 h; Potency, µM (titrated, usually from 46.1 µM), without a hit: at the top dose activity change, negative = inhibition, actives largely listed as inhibitors; 220,000 tested, 1.1% active; AID 1688; note: % is set by controls: 0 for no effect and ±100 for the full control effect; nearly all actives have a fitted effect of over 60% in size
#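 Multiplexed with ATP-based cell death, this channel scores GFP aggregates in PC12 cells expressing inducible HTTex1-Q103-GFP. Induction used 100 nM tebufenozide; compounds were tested in concentration series.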
# HPGD block = inhibitors of human 15-hydroxyprostaglandin dehydrogenase (HPGD) | purified HPGD, NADH fluorescence kinetic, PGE2 substrate | AID 894 | 150,000 tested, 4.3% active | Potency, µM, for inactives: at the top dose activity change, negative = inhibition, most hits filed as inhibitors; active = well fitted inhibition curve with a large enough effect, not every such curve was filed as active; inconclusive = small, poorly fitted or top-dose-only effect, or another doubt; inactive = no such curve, though single readings can be large or run the other way; note: % is set by controls: 0 for no effect and ±100 for the full control effect
# Target sequence (P15428 whole entry, looked up): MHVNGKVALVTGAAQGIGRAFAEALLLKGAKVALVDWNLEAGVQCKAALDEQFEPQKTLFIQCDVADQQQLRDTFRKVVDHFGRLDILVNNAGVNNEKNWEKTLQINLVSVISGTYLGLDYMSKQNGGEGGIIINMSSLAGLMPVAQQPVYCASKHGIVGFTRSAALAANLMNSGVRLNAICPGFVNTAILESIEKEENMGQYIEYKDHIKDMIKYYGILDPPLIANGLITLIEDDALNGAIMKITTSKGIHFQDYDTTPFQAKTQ
#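 NADH formation kinetics: reaction with 30 uM PGE2 and 1 mM NAD+ (final), 20 nM enzyme, Tris-HCl pH 8 with Tween 20, after 15 min compound preincubation at room temperature. Fluorescence change, last versus first of five reads.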
# Lamin A splicing = modulators of lamin A splicing; AID 1487; Potency, µM (highest dose often 46.1 µM), for the others: top-dose ratio change, negative = inhibition, actives largely listed as inhibitors; HeLa LMNA splicing GFP/RFP minigene ratio, 48 h; 200,000 tested, 0.01% active; active = well fitted inhibition curve with a large enough effect in the signal ratio, with a control signal flat, not every such curve was filed as active; inconclusive = small, poorly fitted or top-dose-only effect, or effect the other way, or a change in a side signal; the % refers to the signal ratio; note: % is set by controls: 0 for no effect and ±100 for the full control effect
#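 S3 HeLa stable clones carrying a lamin A-EGFP splicing minigene plus DsRed2 were seeded at 600 cells/well in Opti-MEM with 2% FBS, pin-dosed and incubated 48 h at 37°C. Acumen cytometry (488 nm) gave the GFP/RFP total-intensity ratio.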
# HTT cytoprotect = cytoprotection in Huntington HTT-Q103 PC12 cell model | PC12 HTT-Q103 induced, cytoprotection, ATP luminescence, 40 h | Potency, µM (highest dose often 56.4 µM), inactives show cytoprotection (ATP increase), hits mostly activators | 230,000 tested, 0.14% active; note: % of control where 0% means no effect; nearly all actives have a fitted effect of over 45% in size
#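 Quantitative HTS on tebufenozide-induced (100 nM) PC12 cells expressing HTTQ103 exon 1–GFP; compounds tested as a concentration series; survival measured via cellular ATP.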
# Starred values were filed as active, the others as inactive; u = inconclusive; x = no result shown; ! = repeats disagree; [ ] = dose if it differs, or a comment. Unless noted, calls come from the whole dose curve; as a rule, active = well fitted curve in the direction sought with a large enough effect; inconclusive = small, poorly fitted or top-dose-only effect, or another doubt; inactive = no such curve, though single readings can be large; an effect the other way counts as inactive or inconclusive. Potency is the fitted concentration of half-maximal effect.
SMILES,ALDH1A1 inh,HTT aggregate,HPGD block,Lamin A splicing,HTT cytoprotect
CCn1c(SCC(=O)NC2CCCCC2)nnc1-c1cc2cccc(OC)c2o1,u,-8%,20µM*,18%,-8%
CCCCN(CC)CCCNC(=O)c1c(C)oc2ncnc(N3CCOCC3)c12,x,x,x,5%[46 µM],x
NS(=O)(=O)c1ccc(NC(=S)NCc2ccccc2Cl)cc1,25µM*,5%,-18%,-5%,7%[10 µM]
CN(Cc1cccc(Cl)c1Cl)C(=O)c1ccc(NC(=O)CC#N)cc1,-15%,13%,18µM*,-3%,28%[10 µM]
O=C(NC1CC(=O)N(c2ccc(Cl)cc2)C1)C1CCCCC1 (stereo not given),x,x,x,8%[46 µM],x
COc1ccc2c(c1)CCC1=C2NC(=S)NC1c1ccc(N(C)C)cc1 (stereo not given),2.8µM*,12%[9.22 µM],x,u,-1%[10 µM]
Cc1csc(/N=C/c2ccc([N+](=O)[O-])cc2)n1,11µM*,19%,1%,-2%,23%[10 µM]
Cc1nc(N2CCOCC2)c2nc(-c3ccccc3)n(CCCN3CCOCC3)c2n1,u,x,u,x,5%
CCCc1cc(=O)oc2cc(C)c(CN3CCCC3)c(O)c12,35µM*,-12%,-13%,0%,36%
CCN1CCCc2cc(CN(CCN3CCOCC3)C(=S)Nc3ccc(OC)c(OC)c3)ccc21,3.2µM*,1%,x,8%[46 µM],-72%
O=C1c2cccc3c(O)ccc(c23)C(=O)N1Cc1ccccc1,-8%,10µM*,-29%,u,-34%
CN(C)/C=C1\C(=O)N(c2ccc([N+](=O)[O-])cc2)N=C1c1ccccc1,25µM*,-13%,-13%,u,0%[10 µM]
CCC(=O)Nc1ccc(S(=O)(=O)NCc2cccn2Cc2cccc(C)c2)cc1,x,x,x,-2%[46 µM],x
CC1CC(O)CC(C)(C)C1 (stereo not given),x,18%,x,x,13%
Cc1ccc(Oc2ccccc2/C=N/O)cc1,0%,-21%,-29%,u,-5%[10 µM]
Cc1sc2ncnc(NC3CCN(Cc4ccccc4)CC3)c2c1C,2%,7.1µM*,x,u,2%[10 µM]
CCOC(=O)C(C)NC(=O)c1c(C)oc2ncn(CC(C)C)c(=O)c12 (stereo not given),x,x,x,-15%[46 µM],x
COc1ccccc1CNC(=O)/C=C/c1ccc(Br)o1,13µM*,-12%,x,x,-28%
COC(=O)c1c(NC(C)=O)sc2c1CCCC2,25µM*,4%,-23%,2%,-19%[10 µM]
CC(C)CCNC(=O)CCCOc1cc(=O)n(C)c2ccccc12,-1%,u,16µM*,u,-30%
COc1cccc(C(=O)NCC(c2ccc3c(c2)OCO3)N2CCN(C)CC2)c1 (stereo not given),x,x,x,29%[46 µM],x
CCOc1cc(C=O)ccc1OCCSc1ccc(C)cc1,u,-9%,18µM*,-13%,-2%[10 µM]
COc1ccc(N2CCN(C(=O)c3cccnc3SCc3cccc(Br)c3)CC2)cc1,-2%,22µM*,x,8%[46 µM],-17%
O=C(CC1(O)C(=O)N(Cc2cccc3ccccc23)c2ccccc21)c1cccnc1 (stereo not given),0.11µM*,-21%,-22%,u,9%
O=S(=O)(Nc1nc2c(s1)CCCC2)c1ccc(Br)cc1,13µM*,u,-15%,u,6%[1.9 µM]
SMILES,ALDH1A1 inh,HTT aggregate,HPGD block,Lamin A splicing,HTT cytoprotect
Cn1[nH]c(CSc2ccc(Cl)cc2)cc1=O,1.8µM*,9%,x,7%[46 µM],-5%[10 µM]
Cc1cc(C(C)(C)C)cc(S(=O)(=O)NCC(=O)O)c1C,8.9µM*,8%,0%,-6%,-4%
CCc1cc(C(=O)N2CCCC(CNC(=O)c3ccc(-c4ccccc4)cc3)C2)no1 (stereo not given),-4%,-19%,x,x,-11%
CN(C)c1ccc(C(=O)N2CC(=O)N(CCc3ccccc3)C(=O)C2)cc1,6.3µM*,15%,u,12%,-18%
CCCn1nc(C(=O)NCc2ccccn2)c2ccccc2c1=O,10µM*,-18%,-4%,7%,-11%
Cc1cc(S(=O)(=O)N2CCCOC2CNC(=O)C(=O)NCc2ccco2)ccc1F (stereo not given),10µM*,17%,x,x,-54%
NC(=O)C1CCN(c2ncnc3c2cnn3-c2cccc(Cl)c2)CC1,x,x,x,15%[46 µM],x
CNC(=S)Nc1ccc(OC)c(OC)c1,10%,-2%,-3%,-5%,3%[10 µM]
O=C(c1ccncc1)N1CCC2(CCN(Cc3nccs3)CC2)CC1,7%,x,-3%,x,5%
Nc1cccc(NP(=O)(c2ccccc2)c2ccccc2)c1,x,-1%[9.22 µM],x,x,8%[10 µM]
COC(=O)[C@@]1(Cc2ccc(F)cc2)[C@H]2c3cc(C(=O)N4CCCC4)n(Cc4ccc(C)o4)c3C[C@H]2CN1C(=O)c1ccccc1,-2%,x,22µM*,x,20%
CCc1nc(SCC(=O)c2ccc(C)c(C)c2)n[nH]1,u,12%,u,1%,15%
Cc1ccc(CNC(=O)CSc2nc3ccsc3c(=O)n2Cc2ccc(C(=O)O)cc2)cc1,7%,-10%,x,u,10%
O=C(NC1CCCCC1)C(c1ccc(F)cc1)N(Cc1ccco1)C(=O)CN1C(=O)c2ccccc2S1(=O)=O (stereo not given),6%,22µM*,-16%,-8%,-9%[10 µM]
CCCCN1C(=O)CN(C2CCCCC2)C(=O)C1c1ccc(OC(C)C)c(OC)c1 (stereo not given),x,x,x,0%[46 µM],x
Cn1c(=O)[nH]c(=O)c2c1nc(N1CCCCC1)n2CCSc1nc2ccccc2o1,4%,9%,-11%,-3%,-12%
Cc1ccc(O)c(C2=NOC(O)(C(F)(F)C(F)F)C2)c1 (stereo not given),9%,2%,5µM*,u,-12%
COc1ccc(-c2nc(C)c(CCNC(=O)c3cccs3)s2)cc1,x,x,x,-7%[46 µM],x
CN(C)CCCN(CCCNC(=O)/C=N/O)Cc1ccccc1,1%,35µM*,-10%,-6%,37%[10 µM]
Cc1ccc(NC(=O)CCSc2ccccn2)cc1,-12%,-4%,-17%,-7%,x
CC(=O)OC[C@H]1O[C@@H](O/N=C(\C)CCN2CCCCc3nc(C)c(C)cc32)[C@H](OC(C)=O)[C@@H](OC(C)=O)[C@H]1OC(C)=O,-8%[13.5 µM],x,x,x,7%[10 µM]
Cc1cccc(S(=O)(=O)Nc2cccc(-c3ccc(N4CCCCC4)nn3)c2)c1,x,x,x,19%[46 µM],x
CN(C)c1ccc(CNc2nc(-c3ccco3)nn2S(=O)(=O)c2ccc3ccccc3c2)cc1,x,x,x,-16%[46 µM],x
OC[C@@H]1O[C@@H](n2cnc3c(NCc4ccco4)ncnc32)[C@H](O)[C@H]1O,x,x,x,x,-83%
Cc1cccc(NC(=O)CSc2nc3c([nH]c4ccccc43)c(=O)n2C)c1C,x,x,x,-4%[46 µM],x
SMILES,ALDH1A1 inh,HTT aggregate,HPGD block,Lamin A splicing,HTT cytoprotect
COc1cccc(/C=C2\SC(=S)NC2=O)c1OS(=O)(=O)c1ccc(NC(C)=O)cc1,u,27%,25µM*,-20%,4%[10 µM]
Cn1c2c(c(=O)n(C)c1=O)C(CC(=O)Nc1ccccc1)C(=O)N2 (stereo not given),15%,5µM*,-7%,6%,-7%[0.074 µM]
Cc1nnc(NC(=O)C2C3C=CC(O3)C2C(=O)O)s1 (stereo not given),28µM*,30%,-13%,13%,13%[10 µM]
Cc1ccc(NC(=O)CN2C(=O)CCc3cc(S(=O)(=O)N4CCOCC4)ccc32)cc1N(C)C,x,x,x,3%[46 µM],x
COC(=O)C1=C(C)C(c2ccc(OC)cc2)NC(=O)N1 (stereo not given),8%,-4%,x,x,-17%
COCCCNC(=O)c1cnn(-c2ccc(F)cc2F)c1C1CCNCC1,x,x,x,9%[46 µM],x

# High-throughput results (PubChem BioAssay)
